This passage reports Potency results from PubChem BioAssay (NCATS).

Records with an inconclusive call do not appear. Activity calls are given as the source filed them. The call rests on the fitted dose curve; in most records, active means well fitted curve in the direction sought with a large enough effect; inconclusive means small, poorly fitted or top-dose-only effect, or another doubt; inactive means no such curve, though single readings can be large; an effect the other way counts as inactive or inconclusive.

A short description of assay [1]: qHTS of pediatric cancer cell lines to identify multiple opportunities for drug repurposing: Confirmatory screen for Saos-2 cells (AID 1347127). Further: nearly all actives have a fitted effect of over 60% in size. Further: potency means the concentration at half of the fitted maximal effect. Summed up: (§1)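 Viability after 48 h compound treatment at 37C, 500-1,000 cells/well, read as ATP luminescence with CellTiter-Glo. Primary screens used 11-point (MIPE, 0.78 nM-46 µM) or 8-point (NPC, 0.59 nM-46 µM) final concentrations; follow-up screens used 11-point dilutions.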
For orientation: qHTS replaces the single test concentration by a dilution series.

The nature of assay [2]: qHTS of pediatric cancer cell lines to identify multiple opportunities for drug repurposing: Confirmatory screen for OHS-50 cells (AID 1347128).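 Further: potency means the concentration at half of the fitted maximal effect; compound exposure lasted 48 h at 37 degrees C; nearly all actives have a fitted effect of over 55% in size.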 Summed up: as §1
Assay [3] is described as follows: qHTS of pediatric cancer cell lines to identify multiple opportunities for drug repurposing: Confirmatory screen for SK-N-SH cells (AID 1347129).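 Further: cells exposed to compound for 48 h before viability read; nearly all actives have a fitted effect of over 60% in size.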 Further: potency means the concentration at half of the fitted maximal effect. In short, it runs like this:
as §1

Assay [4] deals with Zika virus NS2B-NS3 protease. As to the kind of experiment: Primary screen GU AMC qHTS for Zika virus inhibitors (AID 1347154). Further: nearly all actives have a fitted effect of over 70% in size. Further: potency means the concentration at half of the fitted maximal effect. In short, it runs like this: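 Unlinked Zika NS2B hydrophilic domain–NS3 protease complex at 25 nM in 10 mM Tris-HCl pH 8.0, 0.01% Tween 20, with an AMC peptide substrate. Fluorescence change (340/450 nm) over 15 min at room temperature, normalized to controls, fitted to 4-parameter Hill.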

Assay [5] has as its system Zika virus NS2B-NS3 protease (unlinked complex). Nature of the assay: Primary screen GU Rhodamine qHTS for Zika virus inhibitors: Unlinked NS2B-NS3 protease assay (AID 1347159). Further: nearly all actives have a fitted effect of over 60% in size. Summed up: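 Buffer 10 mM Tris-HCl pH 8.0, 0.01% Tween 20. Unlinked protease 25 nM; compound preincubation 15 min, RT, protected from light. Substrate Rhod110, 1.5 microM; ~15% conversion in 15 min.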

The target of a further assay is Furin (Homo sapiens) (UniProt P09958). Nature of the assay: Furin counterscreen qHTS for Zika virus inhibitors (AID 1347149). Further: potency means the concentration at half of the fitted maximal effect; nearly all actives have a fitted effect of over 70% in size. Summed up:
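Counterscreen measures cleavage of 2 microM BOC-RVRR-AMC, below its ~15 microM Km, by 5 nM full-length human furin at pH 7.0 after a 15-min compound preincubation. Inhibition derives from the 15-min fluorescence increase at 37C.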
In general terms: The purpose of a counterscreen is to sort out artefacts and off-target activity.

Assay [6] can be described thus: ZIKV-mCherry secondary qHTS for Zika virus inhibitors (AID 1347158). Further: potency means the concentration at half of the fitted maximal effect. Summed up: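 This orthogonal imaging screen measured ZIKV-mCherry infection of Vero cells exposed to compound, MOI 1, 48-72 h. Percent infection came from segmented nuclei scored mCherry-positive above 3 SD of negative controls.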

Furin (Homo sapiens), sequence (P09958 whole entry, looked up): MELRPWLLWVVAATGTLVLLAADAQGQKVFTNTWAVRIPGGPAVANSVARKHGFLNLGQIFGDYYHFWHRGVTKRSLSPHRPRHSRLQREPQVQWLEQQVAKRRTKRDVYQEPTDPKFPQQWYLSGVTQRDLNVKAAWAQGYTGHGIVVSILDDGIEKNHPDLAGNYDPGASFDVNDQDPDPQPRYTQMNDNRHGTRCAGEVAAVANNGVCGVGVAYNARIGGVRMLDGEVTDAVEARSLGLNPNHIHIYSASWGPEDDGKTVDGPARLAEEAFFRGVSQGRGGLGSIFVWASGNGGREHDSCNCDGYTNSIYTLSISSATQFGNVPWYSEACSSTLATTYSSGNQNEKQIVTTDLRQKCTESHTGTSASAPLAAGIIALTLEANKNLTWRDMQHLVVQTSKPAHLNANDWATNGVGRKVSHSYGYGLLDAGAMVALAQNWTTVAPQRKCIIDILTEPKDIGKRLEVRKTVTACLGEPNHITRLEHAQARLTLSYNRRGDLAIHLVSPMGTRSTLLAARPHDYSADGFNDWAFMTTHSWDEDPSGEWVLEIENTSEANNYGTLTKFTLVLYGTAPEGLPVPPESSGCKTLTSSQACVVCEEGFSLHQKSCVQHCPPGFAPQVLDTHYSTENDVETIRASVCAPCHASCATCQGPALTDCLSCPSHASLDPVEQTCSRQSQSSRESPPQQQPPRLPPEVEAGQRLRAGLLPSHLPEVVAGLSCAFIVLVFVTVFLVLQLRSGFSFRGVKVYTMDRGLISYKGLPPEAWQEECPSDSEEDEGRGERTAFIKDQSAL

Take `O=C(O)c1ccc2cc(-c3ccc(O)c(C45CC6CC(CC(C6)C4)C5)c3)ccc2c1`: the Potency in assay [1] was 1.31 µM (active); in assay [2], 2.93 µM (active).

On to `Cc1cc(N2CCOCC2)cc2[nH]c(-c3c(NC[C@@H](O)c4cccc(Cl)c4)cc[nH]c3=O)nc12`, for which the Potency in assay [1] is 3.69 µM (active); in assay [2] it was 3.29 µM (active); in assay [3] it was 3.72 µM (active); in assay [4], 17.1 µM (active).

For the molecule `CC(=O)Nc1nc(C)c(-c2ccc(Cl)c(S(=O)(=O)NCCO)c2)s1`, the Potency in assay [1] is 16.5 µM (active); in assay [2], 11.7 µM (active). Besides, the Potency entry in assay [4] and in assay [5] was “inactive” in each case.

`CC(C)(C)c1cnc(CSc2cnc(NC(=O)C3CCNCC3)s2)o1`: the results for the Potency in assay [1], in assay [2] and in assay [3] were 0.465 µM (active), 0.329 µM (active) and 0.935 µM (active), respectively. Also, in assay [4], the Potency result is “inactive”.

Take `COc1cc2c(Oc3ccc(-c4cnc(Nc5ccc(F)cc5)n(C)c4=O)cc3F)ccnc2cc1OCCCN1CCOCC1`: the Potency in assay [1] was 7.37 µM (active); in assay [2] it was 3.69 µM (active); in assay [3] it was 3.32 µM (active); in assay [4] it was 24.1 µM (active). The Potency result in assay [5] was “inactive”.

Turning to `Cc1cc(Nc2cc(NC(=O)c3c(Cl)cccc3Cl)ccn2)nc(N)n1`, the Potency was 1.31 µM (active) in assay [1] and 0.369 µM (active) in assay [2]. For the same molecule, in assay [4], the Potency entry was “inactive”.

Turning to `CNC(=O)c1ccccc1Nc1nc(Nc2ccc(N3CCOCC3)cc2OC)ncc1Cl`, the Potency in assay [1] is 1.47 µM (active); in assay [2], 2.93 µM (active); in assay [3], 1.18 µM (active). In addition, the Potency entry in assay [4] and in assay [5] was “inactive” throughout.

With `CCn1nnc2c(N3CCOCC3)nc(-c3ccc(NC(=O)Nc4ccc(C(=O)N5CCN(C)CC5)cc4)cc3)nc21`, the Potency is 0.657 µM (active) in assay [1], 1.17 µM (active) in assay [2] and 5.9 µM (active) in assay [3]. Further, the Potency result in assay [5] is “inactive”.

As to `COc1cc(Nc2ncc(F)c(Nc3ccc4c(n3)N(COP(=O)(O)O)C(=O)C(C)(C)O4)n2)cc(OC)c1OC`, the Potency in assay [1] was 7.37 µM (active); in assay [2] it was 5.22 µM (active); in assay [3] it was 2.35 µM (active).

`CC[C@H]1CN2CCc3cc(OC)c(OC)cc3[C@H]2C[C@@H]1C[C@@H]1NCCc2cc(OC)c(OC)cc21`: the Potency in assay [1] was 0.928 µM (active); in assay [2], 0.414 µM (active). The Potency entry in assay [4] is “inactive”.

For `CC(=O)OCC(=O)[C@@]1(O)[C@H](C)C[C@H]2[C@@H]3C=C(C)C4=Cc5c(cnn5-c5ccccc5)C[C@]4(C)[C@@H]3[C@@H](O)C[C@@]21C`, the Potency in assay [1] was 14.7 µM (active); in assay [2], 16.5 µM (active); in assay [3], 14.8 µM (active). For the same molecule, the Potency result in assay [4] is “inactive”.

As for `Cc1nc2cnc3ccc(C#Cc4cccnc4)cc3c2n1-c1ccc(C(C)(C)C#N)cc1`, the Potency in assay [1] is 5.37 µM (active); in assay [2] it was 3.39 µM (active); in assay [3], 2.15 µM (active). Besides, the Potency result in assay [4] was “inactive”.

With `CC(C)c1cnn2c(NCc3ccccc3)cc(N[C@@H](CO)[C@H](O)CO)nc12`, the Potency was 0.585 µM (active) in assay [1], 0.522 µM (active) in assay [2] and 0.332 µM (active) in assay [3]. Besides, the Potency result in assay [4] and in assay [5] was “inactive” each time.

Take `Cn1c2ccccc2c2c3c(c4c5ccccc5n(CCC#N)c4c21)CNC3=O`: the figures for the Potency in assay [1], in assay [2] and in assay [3] were 9.27 µM (active), 11.7 µM (active) and 14.8 µM (active), respectively. The Potency result in assay [4] was “inactive”.

With `Cc1ccc(C(N)=O)cc1Nc1nccc(-c2cn(C(C)C)c3cnccc23)n1`, the Potency in assay [1] is 21.4 µM (active); in assay [2] it was 12 µM (active); in assay [3], 6.79 µM (active). Moreover, the Potency entry in assay [4] and in assay [5] was “inactive” in each case.

As for `O=C(C=Cc1cccc(S(=O)(=O)Nc2ccccc2)c1)NO`, the Potency is 1.91 µM (active) in assay [1] and 7.59 µM (active) in assay [2]. Further, the Potency entry in assay [4] was “inactive”.

Turning to `CC(C)[C@H](C(=O)Nc1ccc(C(=O)NO)cc1)c1ccccc1`, the Potency was 1.85 µM (active) in assay [1] and 2.33 µM (active) in assay [2]. The Potency result in assay [3] is “inactive”.

For `C=CCn1c(=O)c2cnc(Nc3ccc(N4CCN(C)CC4)cc3)nc2n1-c1cccc(C(C)(C)O)n1`, the Potency in assay [1] is 1.31 µM (active); in assay [2], 1.04 µM (active); in assay [3] it was 3.32 µM (active). Also, the Potency entry in assay [5] is “inactive”.

With `Cc1c(Cn2c(C)nc3c(C(=O)O)cc(N4CCOCC4)cc32)cccc1C(F)(F)F`, in assay [1], the Potency entry is “inactive”.

Take `CC[C@@H]1C(=O)N(C)c2cnc(Nc3ccc(C(=O)NC4CCN(C)CC4)cc3OC)nc2N1C1CCCC1`: the Potency in assay [1] is 0.0369 µM (active); in assay [2] it was 0.0522 µM (active). Also, the Potency result in assay [4] is “inactive”.

For `O=c1[nH]nc(Sc2ncc([N+](=O)[O-])s2)n1-c1ccc2c(c1)OCCO2`, the figures for the Potency in assay [1], in assay [2] and in assay [3] were 8.27 µM (active), 13.1 µM (active) and 9.35 µM (active), respectively. Besides, the Potency result in assay [4] is “inactive”.

For the molecule `C[C@@]12O[C@@H](C[C@]1(O)CO)n1c3ccccc3c3c4c(c5c6ccccc6n2c5c31)CNC4=O`, the Potency was 1.31 µM (active) in assay [1]; 4.65 µM (active) in assay [2]; 5.26 µM (active) in assay [3]; 7.62 µM (active) with Furin (Homo sapiens); 21.5 µM (active) in assay [4]; 8.91 µM (active) in assay [6].

With `C=CC(=O)Nc1cc2c(Nc3ccc(F)c(Cl)c3)ncnc2cc1C#CC(C)(C)N1CCN(C)CC1`, the Potency in assay [1] is 4.27 µM (active); in assay [2], 6.03 µM (active); in assay [3] it was 4.29 µM (active).
